# Assay outcomes: PubChem, National Center for Advancing Translational Sciences (NCATS)
# SARS PLP yeast = SARS-CoV PLP inhibition in yeast; S. cerevisiae expressing SARS-CoV PLpro, growth rescue; Potency, µM (doses to about 32.9 µM), for the others: at the top dose activity, positive = growth rescue, usual class: activators; hit rate 0.19% among 330,000; calls by dose curve; also: potency is read from the fitted curve at half-maximal effect; 0% is about no effect; nearly all actives have a fitted effect of over 55% in size
# NS1 inh = influenza NS1 inhibition; Potency, µM (series often up to 46.1 µM), without a hit: at the top dose activity, positive = more growth; hit rate 0.4% among 270,000; AID 2326; calls by dose curve; also: potency is read from the fitted curve at half-maximal effect; actives are rising curves; nearly all actives have a fitted effect of over 50% in size
#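 OD600 was taken as the measure of yeast growth restored by compound in an NS1-expressing S. cerevisiae strain. Cells had been washed out of glucose medium and diluted 1:100 into galactose -URA medium, pH 6.0.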
# Shiga toxin inh = Shiga toxin inhibition; inhibition, % at 38.7 µM; hit rate 9.2% among 290,000; AID 2315; Vero cells, Shiga toxin protein synthesis inhibition reporter; in the data active = inhibition mostly above about 28%, no sharp cut-off; inactive = mostly below about 43%; also: 0% is about no effect
# Pf growth 96h = P. falciparum growth inhibition at 96 hour, primary screen for plastid delayed-death inhibitors | P. falciparum luciferase reporter growth, 96 h | Potency, µM (top dose mostly 28.7 µM), inactives show top-dose activity change, negative = inhibition, hits mostly inhibitors | hit rate 6.9% among 320,000 | AID 504834; also: potency is read from the fitted curve at half-maximal effect; % is scaled to controls: 0 for no effect and ±100 for the full control effect
#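 Readout is luminescence from an integrated firefly luciferase in P. falciparum. Red cells, 2% hematocrit and 0.05% parasitemia final, were cultured with compound through two parasite generations (96 hours) at 37 C, 5% CO2.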
# Cycloheximide cs = counter-screen hit for Shiga toxin inhibitors, cycloheximide | cell reporter, cycloheximide protein synthesis inhibition counterscreen | max response, % | hit rate 12% among 300,000 | AID 2314; in the data active = max response mostly above about 13%, no sharp cut-off; inactive = mostly below about 14%; also: read at 38.3 µM for the half of the compounds with a filed dose; 0% is about no effect
# Pf growth 48h = P. falciparum growth inhibition at 48 hours (one generation); AID 504832; P. falciparum luciferase growth in erythrocytes, 48 h; Potency, µM (highest dose often 28.7 µM), inactives show at the top dose activity change, negative = inhibition, usual class: inhibitors; hit rate 5.9% among 310,000; also: potency is read from the fitted curve at half-maximal effect; % is scaled to controls: 0 for no effect and ±100 for the full control effect
#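 Erythrocytes infected with P. falciparum carrying an integrated firefly luciferase reporter (2% hematocrit, 0.1% parasitemia final) were exposed to compounds in RPMI 1640 with 0.5% Albumax at 37 C, 5% CO2. Growth inhibition was scored as reduced luminescence.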
# * marks the source's active call; other numbers are inactive results; i = inactive; ? = inconclusive; nt = no result given; + = active, no number; [ ] = remark or other dose. Compounds with a hit are over-represented: about 21% of the library has one in this group of screens. Unless noted, calls follow the shape of the dose curve; as a rule, active = well fitted inhibition curve with a large enough effect; inconclusive = small, poorly fitted or top-dose-only effect, or another doubt; inactive = no such curve, though single readings can be large or run the other way.
SMILES,SARS PLP yeast,NS1 inh,Shiga toxin inh,Pf growth 96h,Cycloheximide cs,Pf growth 48h
O=C(N/N=C/c1c[nH]c2ccccc12)c1ccc2c(c1)OCCO2,-1%,1%,94*,126%,55*,96%
COc1ccc2c(c1OC)C(=O)N1N=C(c3ccc(O)cc3)CC21 (configuration not stated),2%,7%,0,33%,15,1.3µM*
Cc1cc(N2CCN(C(=O)Nc3ccc(F)cc3F)CC2)c2ccccc2n1,1%,7%,22,15µM*,4,10µM*
Cc1ccc(CN(C)C(=O)CN2C(=O)NC(c3ccccc3)(c3ccccc3)C2=O)c(C)c1,1%,nt,nt,?,nt,13µM*
Cc1cc(NC(c2cccnc2)c2ccc3cccnc3c2O)no1 (configuration not stated),7.1µM*,-125%,-10,4.1µM*,-4,2.1µM*
CCc1c(C)nc(SCC(N)=O)c(C#N)c1C,7%,6%,10,-30%,12,nt
Cc1c(C(=O)Nc2cnccn2)oc2ccccc12,4%,-16%,61*,?,28*,?
CC1CCCC(C)N1C(=O)CSc1nc2ncnc(N)c2[nH]1 (configuration not stated),3%,-1%,18,0.74µM*,-2,6%
CCN(CC)CCOc1ccccc1C(=O)CCc1ccccc1,nt,nt,nt,?,nt,-15%
CCc1c(C)nc(SCC(=O)c2cccs2)c(C#N)c1C,-9%,-6%,40,121%,39*,nt
O=C(Cc1cccs1)Nc1nnc(SCc2cccc3ccccc23)s1,14%,9%,1,0%,-5,16%
CCCCNC(=O)Nc1nc2ccc(CC)cc2s1,0%,nt,73*,45%,34*,44%
COC(=O)Nc1ccc2c(c1)Nc1ccccc1CC2,-9%,-17%,nt,51%,+,-6%
CC(C)C[C@H](NC(=O)c1nc[nH]c1C(=O)N1CCN(c2ccccc2)CC1)C(=O)OCc1ccccc1,1%,-4%,-14,46%,-3,23%
Cn1c(CCNC(=O)c2ccccc2)nc2cc(NC(=O)C3CCCCC3)ccc21,5%,5%,9,?,10,nt
CCc1nonc1NC(=O)c1oc2cc(C)c(Cl)cc2c1C,7%,7%,9,15%,6,38%
CCC(=O)Nc1ccc(NC(=S)NC(=O)c2oc3ccccc3c2C)cc1,9%,-4%,-7,-22%,-3,-15%
O=C(CCCN1C(=O)/C(=C/c2cccc(Br)c2)SC1=S)NCCCN1CCOCC1,3%,9%,-13,3.3µM*,10,?
N#C/C(=C\c1ccc2c(c1)OCCO2)C(=O)NC1CCCCC1,?,-4%,24,-16%,39*,15%
Cc1ccc(NC(=O)c2ccc(=O)[nH]n2)cc1C,12%,3%,100*,100%,48*,80%
CCC(C)c1ccc(NC(=O)C2CCCN(c3ncccn3)C2)cc1 (configuration not stated),-9%,-46%,50*,8%,33*,-8%
CCOC(=O)C1CCCN(C(=O)c2ccc3ncsc3c2)C1 (configuration not stated),-1%,nt,nt,nt,nt,nt
Cc1ccc(S(=O)(=O)Cn2nnnc2C(C(C)C)N2CCC(O)CC2)cc1 (configuration not stated),3%,9%,15,10%,-3,-1%
CS(=O)(=O)Nc1cccc(C2=NN(C(=O)c3ccco3)C(c3cccs3)C2)c1 (configuration not stated),6%,7%,4,-13%,-2,?
COc1ccccc1N1CCN(S(=O)(=O)c2ccc(-n3cnnn3)cc2)CC1,2%,-8%,-16,20%,-3,16%
SMILES,SARS PLP yeast,NS1 inh,Shiga toxin inh,Pf growth 96h,Cycloheximide cs,Pf growth 48h
C/C(=N\NC(=O)c1cccnc1)c1cc(C)oc1C,-9%,3%,47,7%,11,11%
NC1=NC(=O)/C(=C\c2cccnc2)S1,-4%,nt,-10,9.3µM*,-1,8%
O=C(COC(=O)COc1ccc(Cl)cc1)NCc1cccs1,2%,-9%,-6,36%,4,11%
O=C1C(=O)N(c2ccccc2)C(c2ccccc2[N+](=O)[O-])/C1=C(\O)c1ccccc1 (configuration not stated),-1%,-2%,24,-8%,23,9%
Cc1ccc(CNC(=O)/C=C/c2ccccc2Cl)cc1,?,-6%,21,?,10,20%
CCOC(=O)c1ccc(NC(=O)N2CCCCC2)cc1,-8%,-61%,78*,211%,41*,nt
CC1(C)CC(=O)C(C(=O)C2CCN(S(=O)(=O)c3ccccc3)CC2)C(=O)C1,0%,nt,14,42%,-10,-12%
O=C(N/N=C/c1ccccc1Br)c1ccc(CSc2cccc3cccnc23)cc1,-4%,10%,8,?,12*,nt
COc1ccc(S(=O)(=O)N(C)CC(=O)NCc2cccnc2)cc1,4%,-9%,75*,?,10,6%
CC(C)(C)c1ccc(C(=O)NNc2ncccc2-n2cccc2)cc1,-4%,4%,14,?,8,?
Cc1ccc(Nc2cc(C)nc3ncnn23)cc1,4%,-2%,3,?,3,3.7µM*
COC(=O)c1cc(NC(=O)Cn2c(=O)oc3ccccc32)cc(C(=O)OC)c1,4%,3%,-1,7%,-1,2%
COc1ccc(NC(=O)CSc2nc3sc(C)cc3c(=O)n2C)c(OC)c1,0%,-45%,-9,11%,-5,?
CCN(CC)C(=O)CSc1nc2ccc(NC(=O)CSc3nccn3C)cc2s1,-8%,?,32,?,14*,8.3µM*
O=S(=O)(N/N=C/c1ccc(N2CCOCC2)cc1)c1ccc(Br)cc1,-3%,nt,48,12%,-2,3%
Cc1cc(N/N=C/c2ccc(O)cc2)nc(NS(=O)(=O)c2ccccc2)n1,-3%,9%,-7,18%,-1,2%
COc1cc(C(=O)N(Cc2cc3cc(C)ccc3[nH]c2=O)CC2CCCO2)cc(OC)c1OC (configuration not stated),3%,1%,-17,-4%,-8,-2%
CCO[C@@H]1OC(C(=O)NCc2nc3ccccc3[nH]2)=C[C@H](c2ccc(C(F)(F)F)cc2)[C@H]1CCCO,0%,0%,-17,12µM*,1,?
COc1ccc(C(CNC(=O)c2ccc(-c3nc4ccccc4s3)o2)N2CCCC2)cc1 (configuration not stated),1%,nt,nt,10µM*,nt,7.4µM*
Cc1ccc(NC(=O)c2ccc(Cl)cc2Cl)cc1O,-1%,-2%,94*,142%,39*,108%
O=C(Nc1cccnc1)Nc1ccc2c(c1)OCO2,-12%,-5%,88*,nt,43*,132%
CCN(C(=O)COC(=O)COc1ccccc1Cl)c1c(N)n(Cc2ccccc2)c(=O)[nH]c1=O,-5%[6.58 µM],nt,nt,12%,nt,-4%
O=C(c1ccc(Cl)c(Cl)c1)N1CCC(=O)N(C(COCc2ccccc2)Cc2ccccc2)CC1 (configuration not stated),-6%,-17%,1,12µM*,-3,?
O=C(NCCCN1CCOCC1)c1ccc(Cl)cc1Cl,14%,4%,23,75%,17*,?
